According to PubChem BioAssay (NCI):
Compounds without any hit were thinned out: in the full panel of roughly 83,000, 20% have a hit.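 For each line, cells grew in 96-well plates with the test compound present at a single concentration for 48 hours.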 A number with no mark means an inactive call. Activity calls are given as the source filed them. How the source made its calls: active means growth percent below 10; inactive means the rest.

What was measured:
Experiment in all cases: NCI-60 one-dose screen, 48 h (100 = growth as untreated, 0 = no growth, -100 = all killed)
Settings in all cases: 10 µM unless noted
[1] = system: NCI-H23 lung
[2] = system: NCI-H226 lung
[3] = system: NCI-H322M lung
[4] = system: HOP-62 NSCLC
[5] = system: NCI-H460 lung
[6] = system: HOP-92 NSCLC
[7] = system: NCI-H522 lung
[8] = system: A549/ATCC NSCLC
[9] = system: 786-0 renal
[10] = system: COLO 205 colon
[11] = system: K-562 leukemia
[12] = system: MALME-3M melanoma
[13] = system: MDA-MB-231 breast
[14] = system: RXF 393 renal
[15] = system: SF-295 CNS
[16] = system: SF-539 CNS
[17] = system: UACC-257 melanoma
[18] = system: DU-145 prostate
[19] = system: SF-268 CNS

SMILES	growth [1]	growth [2]	growth [3]	growth [4]	growth [5]	growth [6]	growth [7]	growth [8]	growth [9]	growth [10]	growth [11]	growth [12]	growth [13] [%]	growth [14]	growth [15]	growth [16]	growth [17]	growth [18]	growth [19]
CN1CCN(C2=C(Cl)C(=O)c3ccccc3C2=O)CC1	55.5%	94.2%	97.4%	94.9%	92.3%	102%	25.1%	81.4%	84.7%	81.4%	23.1%	4.5% (active)	41.6	101%	84.1%	105%	56.5%	–	–
CCOC(=O)c1c2c(c(C)n1C)-c1nn(Cc3ccc(OC)cc3)cc1CC2	83.2%	94.5%	190%	132%	111%	-0.787% (active)	90.7%	91.9%	74.7%	–	69.1%	161%	98.2	113%	100%	111%	113%	106%	103%
Cn1ccc(Cc2cnc(N)s2)n1	101%	98.8%	102%	100%	106%	98.1%	84.3%	84.3%	101%	105%	–	100%	104	107%	107%	99.5%	81.7%	110%	100%
CCOC(=O)c1nnn(-c2ccccc2)c1C1=CN(C)CCC1	92.8%	102%	95.8%	99.6%	104%	108%	86.7%	99.6%	97.3%	113%	–	104%	112	120%	98.2%	95.2%	99.4%	103%	92.4%
COc1ccc(N(C)c2nc(Cl)nc3cnn(C)c23)cc1	34.4%	1% (active)	34.1%	21.9%	7.51% (active)	28.6%	-27.6% (active)	10.8%	8.74% (active)	-68.3% (active)	–	75.3%	19.2	44.8%	17.9%	-9.34% (active)	38.1%	7.13% (active)	29.1%
O=C(Nc1ccccc1)c1sc(-c2cccc(C(F)(F)F)c2)cc1O	54.1%	80.1%	77.1%	79.5%	49.4%	-7.04% (active)	39.6%	64.2%	89.6%	107%	–	81.4%	91.9	102%	82.9%	42.2%	46.9%	82.4%	82.8%
COc1cc(C(=O)/C=C/c2c(C(F)(F)F)nc3ccccn23)cc(OC)c1OC	-50.3% (active)	-25.5% (active)	8.14% (active)	-26.9% (active)	-44.4% (active)	2.54% (active)	-51.4% (active)	9.73% (active)	-60.9% (active)	–	-9.61% (active)	7.53% (active)	13.9	-68.8% (active)	-14.9% (active)	-92.8% (active)	-9.93% (active)	-25.8% (active)	-36.1% (active)
CCCCNC(=O)c1cc(NCc2cc(O)ccc2O)ccc1O	93.4%	106%	91.3%	84.4%	106%	67.7%	-55.7% (active)	77.1%	80.4%	108%	–	108%	84	83.7%	101%	62.2%	68.9%	99.7%	84.1%
COC1=CC(c2ccc[nH]2)=N/C1=C\c1[nH]c(C)c(C(=O)OCCn2cc(CCC[C@@H]3Cc4cc(O)ccc4C4CC[C@]5(C)[C@@H](O)CC[C@H]5C43)nn2)c1C (some centres not stated)	80.8%	85.7%	82%	88.6%	53.3%	67.8%	92.1%	82.2%	62.5%	80.5%	51.9%	131%	–	60.1%	96.1%	64.2%	96.4%	50.1%	69.9%
Nc1ccc2c(S(=O)(=O)O)ccc(S(=O)(=O)O)c2c1	100%	101%	121%	92.3%	101%	89.1%	85%	92.6%	97.8%	–	90.6%	109%	111	114%	105%	88.5%	95.3%	115%	102%
Cc1nc(Nc2ccc(NC(=S)Nc3ccccc3)cc2)nc2nc(SCc3ccccc3)[nH]c(=O)c12	101%	82.6%	173%	95.2%	107%	82.4%	40.5%	57.9%	99.1%	126%	72.1%	–	76.9	-24% (active)	169%	63.3%	74.8%	104%	98.4%
